# From ChEMBL document CHEMBL4513216, “Probing the Open Global Health Chemical Diversity Library for Multistage-Active Starting Points for Next-Generation Antimalarials” (ACS Infect Dis, 2020)
# The campaign covered roughly 65,000 compounds. About 2,100 (3.2%) showed an effect of 50% or more. The median lay at about -52%. The list comes from a sample in which strong results are over-represented; it also holds similar structures and randomly drawn compounds.
# Tested on: Plasmodium falciparum
# Test: Screen against P. falciparum Asexual Blood Stage (ABS), at 5uM
# Format: functional, Dd2
# Conditions: tested at 5 uM
row,SMILES,INHIBITION [%]
1,Cc1ccc(NC2CCN(C(=O)c3ccc(F)cc3Cl)CC2)nn1,-116
2,CCNc1nc2c(s1)C(=O)CN(C(=O)NCc1ccccc1)C2,-146
3,CCC[C@@H]1CN(Cc2cc3c(cc2OC)OCO3)C[C@H]1C(=O)O,-43.7
4,CC(O)CN1CCC(CNCc2ccccc2C(F)(F)F)CC1 (stereo not drawn),48.3
5,CC(C)CC(C)NCc1cccnc1N1CCOCC1 (stereo not drawn),60.8
6,CC(Nc1nc(-c2ccccc2)nc2c1CCNCC2)c1nccs1 (stereo not drawn),52.7
7,CN(Cc1ccccc1)c1ncccc1CNC1CCSCC1,26.2
8,Cc1nn(C)cc1CN(C)C(=O)c1ccncc1,-130
9,CC(C)c1cc(NC(=O)CNC2CCc3ncnn3C2)on1 (stereo not drawn),-54
10,CN(Cc1ccoc1)C(=O)Cn1ncc(N(C)C)cc1=O,-36.7
11,Cc1nc2c(c(NCC(O)C(F)(F)F)n1)CCNCC2 (stereo not drawn),-121
12,Cn1c(=O)c2sccc2n(CC(=O)Nc2cccc(Cl)c2)c1=O,59.4
13,O=C(CN1CCN(C(=O)c2cccc(-c3ccoc3)c2)CC1)C1CC1,-3.7
14,Cc1nc(NCc2cccnc2)cc(C2COCCN2)n1 (stereo not drawn),-124
15,CCS(=O)(=O)N1CCC(NC(=O)c2cc3ccccc3cc2O)CC1,6.29
16,CS(=O)(=O)NCc1cc(=O)n2c(n1)CN(Cc1ccco1)CCC2,-15.8
17,O=C(NCCC1=CCCCC1)NC1CCCc2c1cnn2CCO (stereo not drawn),-134
18,Cc1ccc(OC2(C(=O)NC(C)Cc3ccsc3)CCNCC2)cc1 (stereo not drawn),52.5
19,CC(NC(=O)N1CCCN(Cc2cccs2)CC1)c1cccnc1 (stereo not drawn),-63.5
20,O=C(NC1CC1)[C@@H]1CCO[C@@H]2CCN(CC3CCC3)C[C@@H]21,-89.4
21,CC(C)Cn1cc2nc(N3CCC(O)CC3)[nH]cc-2c1=O,-52.3
22,COCCNc1nnc(S(=O)(=O)CCC(C)(C)C#N)s1,-77.6
23,CN(C)CCOCC1CN(Cc2cccs2)Cc2ccnn2C1 (stereo not drawn),63.4
24,Cc1nccn1CCC1CCCCN1Cc1ccc(O)cc1Cl (stereo not drawn),24.6
25,CC(=O)N1CCN(c2nc(C(F)(F)F)nc3sc(C)c(C)c23)CC1,-30.4
26,Cc1ccc(CN2Cc3c(C(=O)N(C)C)nn(C)c3C2)s1,-70.8
27,CNC(=O)N1CCC2(CC1)c1ncc(-c3cccc(F)c3)n1CCN2C,-74

row,SMILES,INHIBITION [%]
1,CCC(C)n1c(SCC(=O)N2CCOCC2)nc2cc(C)[nH]c2c1=O (stereo not drawn),-77
2,Cc1noc(C)c1CN1CC[C@H]2OCC[C@@H](C(=O)NCC3CC3)[C@H]2C1,-48.5
3,CCC(CN1CCCC1)n1cncc1-c1cnn(-c2ccccc2)c1 (stereo not drawn),56.2
4,COc1ccc(C(C)NCc2c[nH]nc2C)cc1Br (stereo not drawn),20.5
5,CC(C)N(C)C(=O)c1ccc(CNc2ccncc2Cl)cc1,24.6
6,O=C(NCC1CC1)[C@H]1C[C@H]2OCC[C@H]2N(CCc2ccccc2)C1,-62.8
7,COc1c(CNCc2ccc(N(C)C)nc2)c(C(C)C)nn1C,-79
8,CN(Cc1noc(C(C)(C)C)n1)C1CCCN(c2cccnn2)C1 (stereo not drawn),-18.2
9,Cc1cnc(N2CCn3c(CN4CCOCC4)nnc3C2)nc1,-56.3
10,CC(=O)N1CCOC2(CCCN(C(=O)CCN3CCCCC3)C2)C1 (stereo not drawn),56
11,CC(C)N(CC1CCCN(CC(N)=O)C1)C(=O)OC(C)(C)C (stereo not drawn),-14.8
12,CN(Cc1ccccc1)S(=O)(=O)N1C[C@H](C2CC2)[C@@H](N)C1,58
13,Cc1csc(N2CCN(C(=O)NCCNc3ncccn3)CC2)n1,-162
14,CC(C)Oc1ccccc1-c1cc(CN)ccc1F,60.3
15,Cc1ccc2nc(C3CCCN3Cc3cccc(CCN)c3)[nH]c2c1 (stereo not drawn),41.2
16,CCN(C)C1COC2(CCN(C(=O)c3ccc(Cl)cc3)CC2)C1 (stereo not drawn),2.64
17,O=C(CO)N1CCC(F)(F)C2(CCN(c3ccccc3)C2)C1 (stereo not drawn),-30.5
18,CCC[C@@H]1CN(C(=O)c2ccccc2-c2ccccc2)C[C@H]1N(C)C,22.2
19,NC(=O)C1CCN(C(=O)NCc2cccnc2OCC(F)(F)F)C1 (stereo not drawn),-75.2
20,O=C(NCCNc1cccnc1)C(c1cccnc1)N1CCCC1 (stereo not drawn),-11.7
21,CC(CCc1ccccc1)NC(=O)CNCCCN(C)C (stereo not drawn),-20.5
22,COc1c(CNCc2ccccc2CO)c(C)nn1C,-2.62
23,CCO[C@H]1C[C@@H](O)C12CCN(C(=O)CC(F)(F)F)CC2,-105
24,Cc1cccc(CN2Cc3ccnn3CC(COCC3CC3)C2)n1 (stereo not drawn),-11.3
25,CCN1CCCN(C(=O)c2ccc(NC(=O)CC(C)C)c(C)c2)CC1,-98.5
26,CCNC(=O)[C@@H]1C[C@H](N)CN1Cc1ccc(Sc2ccc(C)cc2)o1,64.6
